# PubChem BioAssay (NCATS)
# “And” between values parts separate entries of the source, which are not always exact repeats. Equal entries are not always repeated. Results filed as inconclusive are left out. Where a call stands in place of a potency, no number is given. The source made the active and inactive calls. Unless noted, calls come from the whole dose curve.
# Assays:
# [1] = molecular target: Estrogen receptor (Homo sapiens) (UniProt P03372); assay: qHTS assay for small molecule agonists of estrogen receptor alpha signaling (AID 588514); conditions: ER-alpha-UAS-bla HEK293, beta-lactamase ratio, 18 h; series mostly up to 76.8 µM; note: nearly all actives have a fitted effect of over 70% in size
# Procedure, shortened: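 ER-alpha-UAS-bla GripTite HEK293 cells, 5000/well in 2% charcoal/dextran-stripped FBS medium, treated with compound titrations 18 h at 37 C. CCF4 beta-lactamase read by fluorescence after 2 h RT; normalised to 20 nM 17-beta-estradiol (100%) and DMSO (0%), Hill fit for EC50 and efficacy.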
# [2] = molecular target: Glucocorticoid receptor (Homo sapiens) (UniProt P04150); assay: qHTS assay for small molecule agonists of glucocorticoid receptor signaling (AID 588532; active = well fitted curve in the direction sought with a large enough effect in the signal ratio, with a control signal flat; the % refers to the signal ratio); conditions: HeLa MMTV-bla, beta-lactamase ratio, agonist, 18 h; stronger effect = higher value; percent of dexamethasone control, DMSO zero
# Procedure, shortened: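 Stimulation of a glucocorticoid response element-driven beta-lactamase gene was measured in HeLa cells. Responses were scaled between DMSO basal and 0.1 uM dexamethasone, then fitted for half-maximal stimulation.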
# [3] = molecular target: Peroxisome proliferator-activated receptor gamma (Homo sapiens) (UniProt P37231); assay: qHTS assay for small molecule antagonists of peroxisome proliferator-activated receptor gamma signaling (AID 588537; active = well fitted inhibition curve with a large enough effect in the signal ratio, with a control signal flat, not every such curve was filed as active; the % refers to the signal ratio;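 note: reporter cells co-stimulated with 50 nM rosiglitazone agonist during compound treatment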); conditions: HEK293 PPARg-UAS-bla, beta-lactamase ratio, antagonist mode; series mostly up to 76.8 µM
# Procedure, shortened: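 We seeded GeneBLAzer HEK293 reporter cells at 3000 per well, allowed 6-6.5 h attachment at 37 C, then co-treated with test compound titrations and 50 nM rosiglitazone overnight (16 h). Inhibition was quantified from 460/530 nm emission ratios.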
# [4] = molecular target: DNA dC->dU-editing enzyme APOBEC-3G (Homo sapiens) (UniProt Q9HC16); assay: qHTS for inhibitors of Vif-A3G interactions: Validation (AID 588379; active = well fitted inhibition curve with a large enough effect); conditions: Vif-A3G protein interaction assay; series mostly up to 46.1 µM
# Procedure, shortened: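 HeLa cells stably expressing Vif and A3G-eYFP, 700 cells/well, incubated overnight at 37 deg C, then exposed to compound overnight at 37 deg C. Inhibition of Vif-mediated degradation read as increased yellow fluorescence (Ex 488/Em 500-530) by laser-scanning cytometry.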
# [5] = molecular target: Androgen receptor (Homo sapiens) (UniProt P10275); assay: qHTS assay for small molecule agonists of androgen receptor signaling (AID 588515; active = well fitted curve in the direction sought with a large enough effect in the signal ratio, with a control signal flat; the % refers to the signal ratio); conditions: AR-UAS-bla HEK293, beta-lactamase ratio, agonist 16 h; stronger effect = higher value
# Procedure, shortened: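 EC50 and efficacy came from Hill fits of titrations (up to 92 uM) normalized to 30 nM R1881 as 100% and DMSO as 0%. Compound exposure was 16 h at 37 C on AR-UAS-bla HEK293 cells, with a 405/460/530 nm CCF4 fluorescence read.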
# [6] = molecular target: Bile acid receptor (Homo sapiens) (UniProt Q96RI1); assay: qHTS assay for small molecule antagonists of farnesoid X receptor signaling (AID 588526); conditions: HEK293T FXR-UAS-bla, beta-lactamase ratio, antagonist mode; series mostly up to 76.7 µM
# Procedure, shortened: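 Concentration-response titrations were fitted to the Hill equation for half-maximal inhibition and maximal response, with data normalised to 50 uM chenodeoxycholic acid and DMSO control wells. Cells: FXR-UAS-bla HEK293T, dialyzed FBS.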
# [7] = molecular target: Glucocorticoid receptor (Homo sapiens) (UniProt P04150); assay: qHTS assay for small molecule antagonists of glucocorticoid receptor signaling (AID 588533; active = well fitted inhibition curve with a large enough effect in the signal ratio, with a control signal flat, not every such curve was filed as active; the % refers to the signal ratio;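 note: cells stimulated with 2 nM dexamethasone as agonist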); conditions: HeLa MMTV-bla, GRE beta-lactamase ratio, antagonist mode, 18 h; series mostly up to 76.8 µM
# Procedure, shortened: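 Antagonist-mode qHTS: compound titrations added to GRE-bla HeLa cells, then dexamethasone 2 nM final; 18 h, 37 C. CCF4 FRET fluorescence normalized to dexamethasone and DMSO; IC50 from Hill fit.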
# [8] = qHTS assay for small molecule antagonists of peroxisome proliferator-activated receptor delta signaling (AID 588535; active = well fitted inhibition curve with a large enough effect in the signal ratio, with a control signal flat, not every such curve was filed as active; the % refers to the signal ratio;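 for max response: cells co-treated with a PPAR-delta agonist as stimulator during compound exposure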); conditions: HEK293T PPARd-UAS-bla, beta-lactamase FRET ratio, 18 h; 460 nm channel
# Procedure, shortened: (§1)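 Reporter: UAS-bla under PPAR-delta response element, HEK293T host. Medium: 2% charcoal/dextran FBS. Dosing: titration, 18 hrs, 37 C. Detection: CCF4, 2 hrs RT, 405 ex/460 and 530 em.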
# [9] = molecular target: Peroxisome proliferator-activated receptor delta (Homo sapiens) (UniProt Q03181); assay: as above; conditions: HEK293T PPARd-UAS-bla, beta-lactamase FRET ratio, 18 h; series mostly up to 76.7 µM
# Procedure, shortened: as §1
# Sequence of Estrogen receptor (Homo sapiens) (P03372 whole entry, looked up): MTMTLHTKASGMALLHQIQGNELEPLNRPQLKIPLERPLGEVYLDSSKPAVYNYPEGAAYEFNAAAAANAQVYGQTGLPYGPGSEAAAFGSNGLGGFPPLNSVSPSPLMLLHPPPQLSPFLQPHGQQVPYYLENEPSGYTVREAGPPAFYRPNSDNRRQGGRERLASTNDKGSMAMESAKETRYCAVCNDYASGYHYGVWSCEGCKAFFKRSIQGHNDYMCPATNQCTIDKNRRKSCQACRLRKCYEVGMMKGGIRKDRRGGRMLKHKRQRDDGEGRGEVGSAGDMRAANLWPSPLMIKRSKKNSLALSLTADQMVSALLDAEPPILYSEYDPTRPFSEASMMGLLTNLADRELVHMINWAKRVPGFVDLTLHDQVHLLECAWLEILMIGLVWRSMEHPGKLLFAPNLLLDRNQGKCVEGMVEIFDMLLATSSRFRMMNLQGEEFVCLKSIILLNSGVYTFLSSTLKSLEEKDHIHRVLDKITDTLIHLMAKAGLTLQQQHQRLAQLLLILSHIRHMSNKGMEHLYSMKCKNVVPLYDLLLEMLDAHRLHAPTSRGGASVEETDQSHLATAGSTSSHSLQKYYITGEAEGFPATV
# Sequence of Peroxisome proliferator-activated receptor delta (Homo sapiens) (Q03181 whole entry, looked up): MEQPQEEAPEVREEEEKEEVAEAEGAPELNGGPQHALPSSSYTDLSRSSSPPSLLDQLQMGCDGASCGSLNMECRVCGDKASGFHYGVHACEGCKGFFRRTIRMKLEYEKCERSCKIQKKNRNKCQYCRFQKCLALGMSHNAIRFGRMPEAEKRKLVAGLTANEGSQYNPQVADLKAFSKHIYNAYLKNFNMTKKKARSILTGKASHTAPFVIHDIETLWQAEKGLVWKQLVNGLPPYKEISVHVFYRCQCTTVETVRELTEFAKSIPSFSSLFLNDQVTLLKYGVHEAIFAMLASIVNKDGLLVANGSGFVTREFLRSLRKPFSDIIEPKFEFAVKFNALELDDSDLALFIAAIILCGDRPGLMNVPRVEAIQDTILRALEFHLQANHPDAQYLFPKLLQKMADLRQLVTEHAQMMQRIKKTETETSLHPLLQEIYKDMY
# Sequence of Glucocorticoid receptor (Homo sapiens) (P04150 whole entry, looked up): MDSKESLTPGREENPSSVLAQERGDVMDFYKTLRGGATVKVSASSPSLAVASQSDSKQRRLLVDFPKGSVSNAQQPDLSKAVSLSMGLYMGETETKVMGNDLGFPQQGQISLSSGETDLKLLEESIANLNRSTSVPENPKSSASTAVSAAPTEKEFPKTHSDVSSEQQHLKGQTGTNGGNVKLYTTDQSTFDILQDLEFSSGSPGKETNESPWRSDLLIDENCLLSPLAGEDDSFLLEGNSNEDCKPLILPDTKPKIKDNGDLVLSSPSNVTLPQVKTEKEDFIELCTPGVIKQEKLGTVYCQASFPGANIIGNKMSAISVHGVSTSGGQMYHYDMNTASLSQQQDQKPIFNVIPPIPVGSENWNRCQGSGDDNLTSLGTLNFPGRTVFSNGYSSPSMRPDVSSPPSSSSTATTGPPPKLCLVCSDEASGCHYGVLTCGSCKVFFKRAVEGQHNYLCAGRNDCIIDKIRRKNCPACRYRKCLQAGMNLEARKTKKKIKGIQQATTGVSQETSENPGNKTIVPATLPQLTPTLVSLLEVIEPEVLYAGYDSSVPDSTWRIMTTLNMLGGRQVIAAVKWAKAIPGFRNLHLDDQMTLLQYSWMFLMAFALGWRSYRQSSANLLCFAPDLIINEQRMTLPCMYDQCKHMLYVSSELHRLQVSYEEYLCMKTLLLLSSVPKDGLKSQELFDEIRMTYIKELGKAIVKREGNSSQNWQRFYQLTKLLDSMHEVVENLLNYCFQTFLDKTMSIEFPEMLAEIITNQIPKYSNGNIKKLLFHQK
# Sequence of Bile acid receptor (Homo sapiens) (Q96RI1 whole entry, looked up): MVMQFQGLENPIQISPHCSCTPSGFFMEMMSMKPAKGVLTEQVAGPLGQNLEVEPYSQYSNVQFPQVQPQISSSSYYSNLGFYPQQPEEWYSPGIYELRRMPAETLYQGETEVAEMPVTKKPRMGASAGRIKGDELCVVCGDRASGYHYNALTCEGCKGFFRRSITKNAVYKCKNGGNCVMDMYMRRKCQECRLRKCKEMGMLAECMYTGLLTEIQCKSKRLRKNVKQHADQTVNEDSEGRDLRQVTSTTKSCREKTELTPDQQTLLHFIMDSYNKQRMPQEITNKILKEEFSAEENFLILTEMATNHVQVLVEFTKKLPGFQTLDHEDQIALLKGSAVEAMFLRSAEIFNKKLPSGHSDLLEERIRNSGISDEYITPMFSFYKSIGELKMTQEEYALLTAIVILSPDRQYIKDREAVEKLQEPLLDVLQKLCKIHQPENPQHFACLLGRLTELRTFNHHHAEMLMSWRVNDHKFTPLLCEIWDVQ
# Sequence of Peroxisome proliferator-activated receptor gamma (Homo sapiens) (P37231 whole entry, looked up): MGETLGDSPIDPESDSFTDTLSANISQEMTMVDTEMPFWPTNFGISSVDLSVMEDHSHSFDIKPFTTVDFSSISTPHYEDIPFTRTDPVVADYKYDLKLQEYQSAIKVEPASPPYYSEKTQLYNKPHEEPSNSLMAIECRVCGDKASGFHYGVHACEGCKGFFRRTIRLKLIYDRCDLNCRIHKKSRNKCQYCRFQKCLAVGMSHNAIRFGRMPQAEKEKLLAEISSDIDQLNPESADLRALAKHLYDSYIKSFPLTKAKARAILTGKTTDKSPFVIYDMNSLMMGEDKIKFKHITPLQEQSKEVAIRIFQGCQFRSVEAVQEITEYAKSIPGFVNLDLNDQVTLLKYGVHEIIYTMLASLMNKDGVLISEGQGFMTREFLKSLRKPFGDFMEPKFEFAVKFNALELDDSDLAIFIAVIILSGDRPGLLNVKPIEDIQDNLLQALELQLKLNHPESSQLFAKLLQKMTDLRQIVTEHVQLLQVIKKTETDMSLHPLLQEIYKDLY
# Sequence of Androgen receptor (Homo sapiens) (P10275 whole entry, looked up): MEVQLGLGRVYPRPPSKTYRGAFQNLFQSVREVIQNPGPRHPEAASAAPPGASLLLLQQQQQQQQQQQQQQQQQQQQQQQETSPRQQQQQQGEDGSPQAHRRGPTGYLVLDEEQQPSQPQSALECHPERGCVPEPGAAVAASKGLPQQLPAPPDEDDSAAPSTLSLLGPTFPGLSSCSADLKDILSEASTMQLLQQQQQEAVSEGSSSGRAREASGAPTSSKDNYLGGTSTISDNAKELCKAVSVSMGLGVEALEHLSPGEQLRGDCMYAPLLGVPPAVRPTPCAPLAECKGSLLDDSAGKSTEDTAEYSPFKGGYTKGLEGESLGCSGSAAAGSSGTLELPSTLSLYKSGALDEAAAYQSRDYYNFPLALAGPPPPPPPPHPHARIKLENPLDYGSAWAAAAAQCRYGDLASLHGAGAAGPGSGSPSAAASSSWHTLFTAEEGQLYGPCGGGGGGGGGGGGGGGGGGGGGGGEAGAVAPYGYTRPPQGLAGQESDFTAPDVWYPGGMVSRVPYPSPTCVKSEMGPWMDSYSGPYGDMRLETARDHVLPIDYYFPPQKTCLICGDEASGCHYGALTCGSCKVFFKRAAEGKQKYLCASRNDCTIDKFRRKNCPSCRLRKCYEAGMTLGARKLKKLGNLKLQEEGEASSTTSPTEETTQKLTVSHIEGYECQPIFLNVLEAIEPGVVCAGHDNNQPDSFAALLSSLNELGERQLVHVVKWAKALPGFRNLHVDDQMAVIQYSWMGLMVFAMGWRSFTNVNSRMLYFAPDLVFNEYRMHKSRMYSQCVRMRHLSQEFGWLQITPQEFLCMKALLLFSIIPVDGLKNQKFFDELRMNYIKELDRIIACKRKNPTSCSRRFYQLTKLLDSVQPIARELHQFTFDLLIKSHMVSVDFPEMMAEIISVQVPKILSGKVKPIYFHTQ
# Sequence of DNA dC->dU-editing enzyme APOBEC-3G (Homo sapiens) (Q9HC16 whole entry, looked up): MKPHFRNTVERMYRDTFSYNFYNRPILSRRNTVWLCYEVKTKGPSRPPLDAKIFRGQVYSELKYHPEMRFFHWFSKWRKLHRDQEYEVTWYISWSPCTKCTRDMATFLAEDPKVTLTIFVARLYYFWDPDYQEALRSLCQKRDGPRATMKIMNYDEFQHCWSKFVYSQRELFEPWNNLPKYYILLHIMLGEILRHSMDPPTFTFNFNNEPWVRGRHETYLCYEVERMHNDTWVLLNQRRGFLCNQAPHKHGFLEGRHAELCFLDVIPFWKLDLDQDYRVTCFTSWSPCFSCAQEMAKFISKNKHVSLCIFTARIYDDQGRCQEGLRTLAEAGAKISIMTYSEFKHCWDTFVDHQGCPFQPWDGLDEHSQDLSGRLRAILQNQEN
smiles,measurement,setting,value
Oc1ccc(Cl)cc1Cc1cc(Cl)ccc1O,Potency,[1],inactive
same,activation,[2],-2.26% (inactive) and 2.38% (inactive)
CC(C)(C)CC(C)(C)c1ccc(O)c(-n2nc3ccccc3n2)c1,Potency,[1],inactive
same,activation,[2],-3.64% (inactive)
same,Potency,[3],inactive
COc1ccccc1N1CCN(CCCCNC(=O)c2ccc(-c3ccc(C(C)=O)cc3)cc2)CC1,outcome,[4],inactive
COc1ccc(C(=O)c2ccccc2)c(O)c1,activation,[5],0.242% (inactive) and -6.84% (inactive)
same,outcome,[6],inactive
same,activation,[2],4.95% (inactive) and -5.72% (inactive)
same,outcome,[7],inactive
same,max response,[8],-3.7% and 9.95%
same,outcome,[9],inactive
same,Potency,[3],inactive
CCCCCCCC/C=C\CCCCCCCCN,Potency,[1],inactive
same,max response,[8],-29.2%
same,outcome,[9],inactive
